Measured values: PubChem BioAssay
Active and inactive are the calls of the source.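 Rule for the calls, unless noted: active = visual image review flags a hit and inhibition of aggregation exceeds 20%; inconclusive = visual hit but inhibition at or below 20%; inactive = no hit on visual image review.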

Assays:
[1] = inhibitors of TNFa-induced NFkB p65 translocation, primary screen, imaging, HUVEC, MLSMR starter and 10KST1 sets (AID 438;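 active = inhibition above 20% together with a positive visual image hit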;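 note: compound added about 3h40 before a 20 min TNFalpha stimulation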;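 for inhibition: signal is the nuclear over cytoplasmic p65 intensity ratio per well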); settings: HUVEC TNFa-induced p65 nuclear translocation; cell count: measured here: nuclei count (cytotoxicity indicator), at 2.08 µM; inhibition: at 2 µM, stronger effect = higher value, 0% TNFa-plus-vehicle, 100% no-TNFa wells
[2] = inhibitors of mutant huntingtin aggregation, primary screen, imaging, exon1htt(103Q)mCFP cells, high-content imaging (AID 483); settings: exon1htt(103Q)mCFP cell line, aggregate imaging, at 2 µM; inhibition of aggregation: stronger effect = higher value; nuclei count: measured here: cell count, toxicity;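 note: compound exposure lasted 3 days before fixation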;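 for nuclei count: percent of the per-plate median nuclei count of sample wells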
[3] = inhibitors of E-selectin induction by TNFa, primary screen, imaging, HUVEC, immunofluorescence, MLSMR starter and 10KST1 sets (AID 487;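 active = visually confirmed hit in the image check and inhibition above 20%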;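 for inhibition: signal is fraction of cell area covered by stained E-selectin grains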;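 for nuclei count: 100% = median nuclei count of all wells on the same plate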); settings: HUVEC TNFalpha-induced E-selectin immunofluorescence imaging, at 2 µM; inhibition: stronger effect = higher value; nuclei count: measured here: cell number, toxicity
[4] = biological target: Voltage-gated potassium channel subunit beta-2 (Rattus norvegicus) (UniProt P62483); experiment: KvBeta enzyme negative modulators, primary screen, biochemical, NADPH fluorescence (AID 622;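 active = fluorescence slope higher than the sample average by over 3 SD, cut at about -0.22 in these data, passing the limit was not always enough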;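 note: slope of raw intensity against log time taken from 70 to 1610 s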); settings: recombinant KvBeta, 4-cyanobenzaldehyde reduction, at 10 µM, stronger effect = higher value
Chain of Voltage-gated potassium channel subunit beta-2 (Rattus norvegicus) (P62483 whole entry, looked up): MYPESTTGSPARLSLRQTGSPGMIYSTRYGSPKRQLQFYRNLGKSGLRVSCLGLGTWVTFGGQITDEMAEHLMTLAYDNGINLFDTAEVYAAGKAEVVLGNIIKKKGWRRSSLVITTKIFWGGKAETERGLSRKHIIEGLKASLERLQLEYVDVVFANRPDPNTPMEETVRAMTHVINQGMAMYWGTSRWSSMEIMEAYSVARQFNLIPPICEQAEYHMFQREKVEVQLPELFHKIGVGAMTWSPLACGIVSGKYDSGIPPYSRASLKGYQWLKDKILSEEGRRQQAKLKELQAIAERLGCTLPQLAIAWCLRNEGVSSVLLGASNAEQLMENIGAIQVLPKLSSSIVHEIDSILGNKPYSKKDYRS

[5] = biological target: Voltage-gated potassium channel subunit beta-2 (Rattus norvegicus) (UniProt P62483); experiment: KvBeta positive modulators, primary screen, biochemical, NADPH fluorescence (AID 623;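 active = NADPH fluorescence slope more negative than the mean of all samples by about 3 SD, 99.7% confidence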;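 note: fluorescence intensity change per second fitted from 20 to 320 s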); settings: Recombinant KvBeta, NADPH fluorescence decrease slope, 10 min; at 10 µM; stronger effect = lower value
[6] = biological target: Alpha-2C adrenergic receptor (Homo sapiens) (UniProt P18825); experiment: modulators of alpha2C/GIRK thallium flux, primary screen, cell-based, HEK293 alpha2C/GIRK1/2 (AID 624;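 active = fluorescence slope after compound addition differing from the mean of all screened samples at 99.7% confidence, in either direction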;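 note: slope of fluorescence ratio to pre-addition baseline per second over 15 to 24 s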); settings: thallium flux BTC fluorescence, at 10 µM, actives lie on both sides
Chain of Alpha-2C adrenergic receptor (Homo sapiens) (P18825 whole entry, looked up): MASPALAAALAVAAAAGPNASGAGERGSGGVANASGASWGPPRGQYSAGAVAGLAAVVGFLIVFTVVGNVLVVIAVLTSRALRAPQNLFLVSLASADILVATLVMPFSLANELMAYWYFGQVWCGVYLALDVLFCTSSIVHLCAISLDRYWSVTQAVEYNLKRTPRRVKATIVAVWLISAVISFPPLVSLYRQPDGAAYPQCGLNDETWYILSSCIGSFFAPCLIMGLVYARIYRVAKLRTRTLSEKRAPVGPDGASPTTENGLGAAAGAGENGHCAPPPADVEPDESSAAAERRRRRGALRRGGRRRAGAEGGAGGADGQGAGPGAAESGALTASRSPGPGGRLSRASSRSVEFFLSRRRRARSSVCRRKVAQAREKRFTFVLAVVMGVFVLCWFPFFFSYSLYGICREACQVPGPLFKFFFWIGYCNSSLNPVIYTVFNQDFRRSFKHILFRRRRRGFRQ

[7] = inhibitors of Sendai virus-induced IRF3 signaling, primary screen, TLR/RLR signaling modifier project, cell-based, Sendai virus stimulus, luciferase, 10K MLSCN set (AID 602276;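 active = inhibition at or above 50% at 10 µM; inactive = inhibition below 50%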;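 note: firefly luciferase from ISG56 promoter only with Renilla not read in this screen; 0% = Sendai virus plus DMSO and 100% = medium plus DMSO without virus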); settings: HEK293 RL24 IRF3 luciferase reporter, at 10 µM, stronger effect = higher value
[8] = inhibitors of poly I:C-induced TLR3 signaling, primary screen, cell-based, poly I:C stimulus, luciferase, 10K MLSCN set (AID 602277;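 active = inhibition of the reporter signal at or above 50%; inactive = inhibition below 50%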); settings: HEK293-TLR3 RL24 IRF3 luciferase reporter, at 10 µM, stronger effect = higher value

Structure (SMILES)	cell count [1]	inhibition [1]	inhibition of aggregation [2]	nuclei count [2] [%]	inhibition [3]	nuclei count [3] [%]	fluorescence slope [4]	NADPH fluorescence slope [5]	slope [6]	inhibition [7]	inhibition [8]
C=CCn1c(SCC(=O)Nc2ccccc2OC)nnc1-c1ccco1	736	11% (inactive)	1.8% (inactive)	105	0.9% (inactive)	120	-0.494 (inactive)	-5.8e-05 (inactive)	0.00624 (inactive)	20.4% (inactive)	22.4% (inactive)
O=C(c1ccco1)N1CCN(C(=O)c2sccc2-c2ccccc2)CC1	310	20.7% (inactive)	7.1% (inactive)	90	-74.7% (inactive)	115	-0.581 (inactive)	2.3e-06 (inactive)	0.0052 (inactive)	-5.94% (inactive)	4.34% (inactive)
Cc1cc(C(=O)CSc2nnc(-c3ccco3)o2)c(C)n1CC1COc2ccccc2O1 (centres undefined)	393	0% (inactive)	15.2% (inactive)	90.2	-115% (inactive)	105	-0.516 (inactive)	-2.2e-05 (inactive)	0.00446 (inactive)	9.81% (inactive)	3.57% (inactive)
O=C(c1ccc(CSCc2ccccc2F)o1)N1CCN(c2ccc(N3CCOCC3)nn2)CC1	504	-13.1% (inactive)	40.2% (inactive)	79.3	-7.9% (inactive)	101	-0.435 (inactive)	-1.8e-06 (inactive)	0.00478 (inactive)	4.73% (inactive)	15.4% (inactive)
CCOC(=O)c1cc2n(n1)C(C(F)(F)C(F)(F)F)CC(C)N2 (centres undefined)	650	-12.1% (inactive)	4.6% (inactive)	113	-30.4% (inactive)	106	-0.429 (inactive)	2.3e-05 (inactive)	0.00828 (inactive)	11.4% (inactive)	14.9% (inactive)
Cc1ccc(S(=O)(=O)c2cc3c(=O)n4ccccc4nc3n(CC3CCCO3)c2=N)cc1C (centres undefined)	716	-1.6% (inactive)	-3.3% (inactive)	88.2	0.8% (inactive)	106	-0.439 (inactive)	-3.3e-05 (inactive)	0.00461 (inactive)	13.6% (inactive)	23.9% (inactive)
Cc1onc(-c2ccccc2Cl)c1C(=O)NCCn1c(C)cc2ccccc21	677	9% (inactive)	7.9% (inactive)	79.4	-37.1% (inactive)	124	-0.419 (inactive)	-1.5e-05 (inactive)	0.00456 (inactive)	15.6% (inactive)	36.3% (inactive)
O=C(NCCCNC(=O)c1ccccn1)c1ccccn1	711	-11.9% (inactive)	-10.1% (inactive)	97.9	-77.9% (inactive)	105	-0.491 (inactive)	-7e-05 (inactive)	0.00516 (inactive)	15.1% (inactive)	20% (inactive)
CC1/C(=N/O)C(CN(C)C)C2CC1C2(C)C (centres undefined)	347	-2.5% (inactive)	7.8% (inactive)	30.1	13.2% (inactive)	101	-0.592 (inactive)	1.8e-05 (inactive)	0.0062 (inactive)	3% (inactive)	11.5% (inactive)
O=C(Nc1ccc(CN2CCOCC2)cc1)c1cc2ccccn2n1	579	0% (inactive)	-6.8% (inactive)	99.9	8.4% (inactive)	108	-0.596 (inactive)	-1.7e-05 (inactive)	0.00566 (inactive)	45.9% (inactive)	12% (inactive)
CC(C)Cn1c(N)c(C(=O)COC(=O)c2ccc3c(c2)OCCO3)c(=O)n(C)c1=O	365	-4.4% (inactive)	-5.7% (inactive)	75.7	-5.7% (inactive)	106	-0.575 (inactive)	-6.3e-05 (inactive)	0.0066 (inactive)	-14.6% (inactive)	-49.5% (inactive)
CCCOc1ccc(C2C(C(=O)OC)=CN(CCOC)C=C2C(=O)OC)cc1	356	-11.3% (inactive)	-4.7% (inactive)	116	-128% (inactive)	111	-0.251 (inactive)	1.3e-05 (inactive)	0.00618 (inactive)	15.3% (inactive)	27.8% (inactive)
Cc1ccc(CCSCC(=O)O)cn1	174	4.9% (inactive)	1.9% (inactive)	90	10.4% (inactive)	83.6	-0.428 (inactive)	-1.1e-05 (inactive)	0.00565 (inactive)	4.3% (inactive)	0.219% (inactive)
NCCCCCc1nnc(SC/C=C/c2ccccc2)o1	396	-9.8% (inactive)	3% (inactive)	69.1	20.9% (inactive)	94	-0.488 (inactive)	-4.2e-05 (inactive)	0.00602 (inactive)	14.3% (inactive)	12.7% (inactive)
COCCCN1C(=O)C(=O)/C(=C(/O)c2ccc(OCC(C)C)cc2C)C1c1cccnc1 (centres undefined)	299	-2.4% (inactive)	-8.7% (inactive)	109	-28.7% (inactive)	110	-0.463 (inactive)	5.8e-06 (inactive)	0.00417 (inactive)	7.86% (inactive)	23.2% (inactive)
CCCN(CCC)S(=O)(=O)c1ccc(NS(C)(=O)=O)cc1	399	3.4% (inactive)	-3% (inactive)	108	-126% (inactive)	107	-0.391 (inactive)	1e-05 (inactive)	0.00362 (inactive)	6.07% (inactive)	12.8% (inactive)
CCCN1CCN(C(=O)Cn2c(=O)oc3cc(S(=O)(=O)NCc4ccccc4)ccc32)CC1	809	1.6% (inactive)	-16.6% (inactive)	117	-19.9% (inactive)	114	-0.51 (inactive)	-2.7e-05 (inactive)	0.00639 (inactive)	8.82% (inactive)	23.8% (inactive)
O=C(OCCN(CCOC(=O)c1ccncc1)S(=O)(=O)c1cccs1)c1ccncc1	888	10.8% (inactive)	-22.1% (inactive)	110	-180% (inactive)	123	-0.581 (inactive)	1e-05 (inactive)	0.00486 (inactive)	7.42% (inactive)	11.5% (inactive)
CCn1c(NC(=O)c2cccc(Cn3cc(Cl)cn3)c2)nc2ccccc21	598	4% (inactive)	13.3% (inactive)	81.8	-45.1% (inactive)	110	-0.506 (inactive)	-5.4e-05 (inactive)	0.0059 (inactive)	-3.99% (inactive)	-9.89% (inactive)
